Assay outcomes as filed in PubChem BioAssay.
miR-122 inh – miR-122 suppressors via Renilla sensor increase, primary screen, cell-based, Huh7 psiCHECK-miR122, Renilla luciferase, single point; hit rate 0.14% among 340,000; 48 h; AID 623901, 2012; activation, % at 12.5 µM;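 active = mean activation of 30% or more, with every replicate also reaching 30%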;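 note: 0% = median of neutral control wells and 100% = median of positive control wells; higher luciferase signal means stronger suppression of miR-122 activity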
* marks the source's active call; other numbers are inactive results. Only a selection was taken, and hits are over-represented in it overall.

SMILES	miR-122 inh
COc1ccc(-c2c(-c3ccccc3)c(C(=O)C(=O)NCCCN(C)C)n3ccc4cc(OC)c(OC)cc4c23)cc1OC	38*
CO[C@H]1CN(C)C(=O)c2ccc(NC(=O)Nc3ccc(Cl)cc3)cc2OC[C@@H](C)N(C)C[C@@H]1C	3
CC(C)NC(=O)N(C)C[C@H]1Oc2cc(C3=CCCCC3)ccc2S(=O)(=O)N([C@@H](C)CO)C[C@H]1C	6
C[C@@H]1CN([C@H](C)CO)S(=O)(=O)c2ccc(-c3ccccc3)cc2O[C@H]1CN(C)C(=O)CC1CC1	-1
Cc1ccc(-c2cnc3c(c2)C(=O)N([C@H](C)CO)C[C@@H](C)[C@@H](CN(C)C(=O)c2ccncc2)O3)cc1	3
C/C=C/c1ccc2c(c1)O[C@@H](CN(C)Cc1ccccc1F)[C@H](C)CN([C@@H](C)CO)S2(=O)=O	1
C[C@H](CO)N1C[C@H](C)[C@@H](CN(C)Cc2ccccc2)Oc2ncc(-c3cncnc3)cc2C1=O	-4
C[C@@H]1CN([C@H](C)CO)S(=O)(=O)c2ccc(-c3ccc(C#N)cc3)cc2O[C@@H]1CN(C)C(=O)C1CC1	6
O=C(Nc1ccc(N2CCOCC2)c(S(=O)(=O)Nc2cc(Cl)ccc2Cl)c1)c1cccnc1	-325
C[C@H](NC(=O)C[C@@H]1CC[C@H]2[C@H](COc3ccc(NS(=O)(=O)c4ccc(Cl)cc4)cc3C(=O)N2C)O1)c1ccccc1	37*
Cc1c(NC(=O)NC2CCCCC2)cccc1[N+](=O)[O-]	-157
O=S(=O)(C/C(=C/CO)S(=O)(=O)c1ccccc1)c1ccccc1	72*
C[C@H]1CN([C@@H](C)CO)S(=O)(=O)c2ccc(/C=C/c3ccccc3)cc2O[C@H]1CN(C)C(=O)Nc1cccc(F)c1	-13
C[C@@H]1CN([C@@H](C)CO)S(=O)(=O)c2ccc(C#CCN(C)C)cc2O[C@@H]1CN(C)C(=O)CN(C)C	5
C[C@H]1CN([C@@H](C)CO)S(=O)(=O)c2ccc(-c3cncnc3)cc2O[C@H]1CN(C)Cc1ccccc1	-5
Cc1cccc(C)c1NC(=O)CSCC(=O)c1ccc(O)c(O)c1	35*
COc1ccc(NS(=O)(=O)c2ccc3ccccc3c2)c2ncccc12	-104
COc1cccc(NC(=O)N(C)C[C@H]2Oc3ncc(C#Cc4ccccc4)cc3C(=O)N([C@H](C)CO)C[C@@H]2C)c1	5
C[C@@H]1CN([C@H](C)CO)S(=O)(=O)c2ccc(-c3cncnc3)cc2O[C@@H]1CN(C)Cc1ccccc1	-3
C[C@H]1CN([C@@H](C)CO)C(=O)c2cc(C#Cc3ccccc3)cnc2O[C@H]1CN(C)C(=O)c1ccccn1	9
COc1ccc(C#Cc2ccc([C@@H]3[C@@H](CO)N4CCCCN(C(=O)Nc5ccccc5)C[C@H]34)cc2)cc1	34*
CC(=O)N(C)C[C@H]1Oc2cc(C#C[C@H](C)O)ccc2S(=O)(=O)N([C@@H](C)CO)C[C@@H]1C	1
C[C@H]1CN([C@@H](C)CO)C(=O)c2cc(C#Cc3ccccn3)cnc2O[C@H]1CN(C)C(=O)CCN1CCCCC1	2
CCC(=O)Nc1ccc2c(c1)OC[C@@H](C)N(CCC(F)(F)F)C[C@@H](C)[C@@H](OC)CN(C)C2=O	-8
CCO/C=C1\N=C(c2ccc(F)cc2)OC1=O	60*
SMILES	miR-122 inh
C[C@H](CO)N1C[C@H](C)[C@H](CN(C)C(=O)NC2CCCCC2)Oc2ncc(-c3cccc(C(F)(F)F)c3)cc2C1=O	33*
Cc1ccc(C2CC(C(F)(F)F)n3nc(C(=O)NCc4ccco4)cc3N2)cc1 (stereo not drawn)	41*
O=S(=O)(c1ccccc1F)N1CC[C@@H]2[C@@H](CO)Nc3ccc(-c4ccc(F)cc4)cc3[C@@H]21	-96
C/C=C/c1ccc2c(c1)O[C@H](CN(C)C(=O)c1cnccn1)[C@H](C)CN([C@@H](C)CO)S2(=O)=O	44*
CCN(Cc1ccccc1)C(=O)c1[nH]c2ccc(OC)cc2c1C	-125
C[C@@H]1CN([C@H](C)CO)C(=O)c2cc(C#Cc3cccnc3)cnc2O[C@@H]1CN(C)Cc1ccncc1	8
C[C@H]1CN([C@@H](C)CO)S(=O)(=O)c2ccc(-c3ccc(C(=O)N(C)C)cc3)cc2O[C@H]1CN(C)C	5
C[C@H](CO)N1C[C@H](C)[C@@H](CN(C)CC2CCCC2)Oc2ncc(-c3cccc(F)c3)cc2C1=O	-4
COc1cccc(NC(=O)N(C)C[C@@H]2Oc3cc(C#Cc4ccccc4)ccc3S(=O)(=O)N([C@H](C)CO)C[C@H]2C)c1	2
COc1ccc(S(=O)(=O)N(C)C[C@@H]2Oc3cc(-c4ccccc4OC)ccc3S(=O)(=O)N([C@@H](C)CO)C[C@@H]2C)cc1	1
C[C@H](CO)N1C[C@H](C)[C@@H](CN(C)C(=O)Nc2ccc(F)cc2)Oc2c(NS(=O)(=O)c3ccccc3)cccc2C1=O	-128
C[C@@H]1CN([C@@H](C)CO)C(=O)Cc2cc(NC(=O)Nc3ccc(C(F)(F)F)cc3)ccc2O[C@H]1CN(C)Cc1ccc(Oc2ccccc2)cc1	35*
C[C@H](CO)N1C[C@H](C)[C@H](CN(C)Cc2ccncc2)Oc2ncc(C#CC(C)(C)O)cc2C1=O	3
